Here are results for 12 sequences from paper PMC7862700, “An all-to-all approach to the identification of sequence-specific readers for epigenetic DNA modifications on cytosine”.

What all share (test): DAPPL (digital affinity profiling via proximity ligation, sequencing); 10 mM Tris-HCl pH 7.5, 50 mM NaCl, 1 mM DTT, 4% glycerol, room temperature, 30 min; GST-TFs on glutathione beads, 16-mer random dsDNA library, 0.1% formaldehyde crosslink after washing; high values mean tight binding
The target in one experiment is T1, ELK3 (Homo sapiens, UniProt P41970 1-407).
T1 sequence: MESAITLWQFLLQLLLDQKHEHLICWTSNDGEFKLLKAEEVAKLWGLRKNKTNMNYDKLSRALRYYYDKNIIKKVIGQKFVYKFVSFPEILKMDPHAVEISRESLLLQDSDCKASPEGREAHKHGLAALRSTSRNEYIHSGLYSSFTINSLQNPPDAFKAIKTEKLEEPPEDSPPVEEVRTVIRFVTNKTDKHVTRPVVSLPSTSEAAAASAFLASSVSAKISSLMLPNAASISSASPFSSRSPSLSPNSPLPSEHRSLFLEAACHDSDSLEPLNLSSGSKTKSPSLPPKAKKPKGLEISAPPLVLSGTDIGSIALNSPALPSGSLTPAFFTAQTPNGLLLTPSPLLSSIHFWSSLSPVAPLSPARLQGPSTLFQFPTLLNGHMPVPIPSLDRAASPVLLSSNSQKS
The note with it: protein: recombinant; tags: N-terminal GST; dsDNA, one strand shown. An outline of the steps:
(§1)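 Binding signal is defined as a hexamer's read frequency for one factor over its frequency for the tag-only sample. To obtain reads, GST-fused human transcription factors were expressed in yeast, captured on glutathione beads, barcoded with DNA and pooled with that sample. Pools met 200 nmole of a 16-mer random double-stranded DNA library in Tris/NaCl/DTT/glycerol buffer for 30 min at room temperature before washing, 0.1% formaldehyde crosslinking, proximity ligation (BsaI/T4 ligase, 1 h, 37 °C), PCR and Illumina NextSeq500 sequencing.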

In another experiment the target is HSF1 (Homo sapiens, UniProt Q00613 1-529). Particulars: protein: recombinant; tags: N-terminal GST; chain copies: 3; dsDNA, one strand shown. The procedure, abridged: as §1
The target of a further experiment is T2, SPIC (Homo sapiens, UniProt Q8N5J4 1-248).
T2 sequence: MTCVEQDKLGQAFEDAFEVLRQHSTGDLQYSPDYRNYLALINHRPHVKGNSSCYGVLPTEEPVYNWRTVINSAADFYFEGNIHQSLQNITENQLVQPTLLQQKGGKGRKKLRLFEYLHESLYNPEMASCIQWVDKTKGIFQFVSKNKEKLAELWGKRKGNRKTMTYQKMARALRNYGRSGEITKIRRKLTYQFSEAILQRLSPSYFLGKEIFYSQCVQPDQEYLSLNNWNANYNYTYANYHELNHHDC
The note with it: protein: recombinant; tags: N-terminal GST; dsDNA, one strand shown. An outline of the steps: as §1

Another experiment addresses CRX (Homo sapiens, UniProt O43186 1-299). Particulars: protein: recombinant; tags: N-terminal GST; dsDNA, one strand shown. An outline of the steps: as §1
The target of the next experiment is T3, ELF5 (Homo sapiens, UniProt Q9UKW6-2 1-255).
T3 sequence: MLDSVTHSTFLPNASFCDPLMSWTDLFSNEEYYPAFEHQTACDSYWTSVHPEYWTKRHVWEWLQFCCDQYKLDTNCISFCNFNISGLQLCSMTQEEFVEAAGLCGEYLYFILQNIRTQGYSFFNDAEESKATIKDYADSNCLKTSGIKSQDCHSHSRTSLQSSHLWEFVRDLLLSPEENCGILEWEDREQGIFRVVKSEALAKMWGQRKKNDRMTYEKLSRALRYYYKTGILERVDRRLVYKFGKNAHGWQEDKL
Particulars: protein: recombinant; tags: N-terminal GST; dsDNA, one strand shown. The procedure, abridged: as §1

A further experiment deals with T4, ELF3 (Homo sapiens, UniProt P78545 1-371).
T4 sequence: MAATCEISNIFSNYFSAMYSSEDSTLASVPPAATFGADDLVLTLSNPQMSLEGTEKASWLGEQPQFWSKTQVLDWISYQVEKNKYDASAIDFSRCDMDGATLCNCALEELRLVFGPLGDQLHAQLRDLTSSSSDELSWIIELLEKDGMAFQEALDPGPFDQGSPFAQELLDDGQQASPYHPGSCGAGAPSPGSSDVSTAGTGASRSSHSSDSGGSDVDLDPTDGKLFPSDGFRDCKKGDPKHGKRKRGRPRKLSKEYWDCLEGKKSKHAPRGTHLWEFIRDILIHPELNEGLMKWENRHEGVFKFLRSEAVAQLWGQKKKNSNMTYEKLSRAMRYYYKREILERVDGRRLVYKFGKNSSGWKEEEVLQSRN
Particulars: protein: recombinant; tags: N-terminal GST; dsDNA, one strand shown. An outline of the steps: as §1

The next experiment addresses T5, FLI1 (Homo sapiens, UniProt Q01543 1-452).
T5 sequence: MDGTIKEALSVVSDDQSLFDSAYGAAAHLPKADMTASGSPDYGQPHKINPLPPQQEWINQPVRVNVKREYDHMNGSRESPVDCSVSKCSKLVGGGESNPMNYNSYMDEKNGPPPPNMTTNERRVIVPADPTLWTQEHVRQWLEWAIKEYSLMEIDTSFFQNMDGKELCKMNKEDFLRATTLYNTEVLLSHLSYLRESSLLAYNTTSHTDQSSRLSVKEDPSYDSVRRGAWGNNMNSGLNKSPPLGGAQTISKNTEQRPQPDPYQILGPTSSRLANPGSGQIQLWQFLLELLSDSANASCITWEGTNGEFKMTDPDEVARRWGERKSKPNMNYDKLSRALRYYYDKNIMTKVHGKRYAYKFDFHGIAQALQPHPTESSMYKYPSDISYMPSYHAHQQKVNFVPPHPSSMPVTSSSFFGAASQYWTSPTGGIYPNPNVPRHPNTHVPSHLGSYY
Particulars: protein: recombinant; tags: N-terminal GST; dsDNA, one strand shown. An outline of the steps:
as §1

Sequence of HSF1 (Q00613 whole entry): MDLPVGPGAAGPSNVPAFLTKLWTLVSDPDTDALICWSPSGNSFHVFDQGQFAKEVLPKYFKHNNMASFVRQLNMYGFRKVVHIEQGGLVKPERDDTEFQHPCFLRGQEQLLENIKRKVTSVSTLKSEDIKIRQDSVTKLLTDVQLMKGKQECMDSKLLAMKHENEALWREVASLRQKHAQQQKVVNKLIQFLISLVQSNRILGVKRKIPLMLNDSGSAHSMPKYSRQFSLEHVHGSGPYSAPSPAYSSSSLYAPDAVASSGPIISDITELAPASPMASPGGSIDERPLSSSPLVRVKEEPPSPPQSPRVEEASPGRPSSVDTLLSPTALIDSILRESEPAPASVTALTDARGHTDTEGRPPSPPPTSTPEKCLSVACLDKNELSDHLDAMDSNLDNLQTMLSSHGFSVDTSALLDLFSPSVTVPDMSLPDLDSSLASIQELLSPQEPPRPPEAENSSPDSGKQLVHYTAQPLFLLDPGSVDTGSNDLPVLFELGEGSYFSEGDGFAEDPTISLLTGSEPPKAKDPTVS
Sequence of CRX (O43186 whole entry): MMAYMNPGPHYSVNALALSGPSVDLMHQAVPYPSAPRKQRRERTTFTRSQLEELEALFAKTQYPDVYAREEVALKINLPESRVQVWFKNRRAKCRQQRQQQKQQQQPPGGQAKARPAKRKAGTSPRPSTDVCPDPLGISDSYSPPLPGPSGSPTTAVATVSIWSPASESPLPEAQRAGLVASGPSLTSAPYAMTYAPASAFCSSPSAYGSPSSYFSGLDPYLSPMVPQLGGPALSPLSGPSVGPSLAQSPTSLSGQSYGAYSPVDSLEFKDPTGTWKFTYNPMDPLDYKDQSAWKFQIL

AGAAAA: the binding signal with ELK3 was 1 fold enrichment (6-mer frequency, TF over GST control); with HSF1, 2.39 fold enrichment (6-mer frequency, TF over GST control); with SPIC, 1.04 fold enrichment (6-mer frequency, TF over GST control); with CRX, 1.27 fold enrichment (6-mer frequency, TF over GST control); in the experiment with ELF5 it was 1.02 fold enrichment (6-mer frequency, TF over GST control).
On to TGGCGA, for which the binding signal in the experiment with HSF1 was 1.03 fold enrichment (6-mer frequency, TF over GST control); with SPIC, 1.08 fold enrichment (6-mer frequency, TF over GST control).
For the sequence CATTAA, the binding signal with HSF1 was 1.36 fold enrichment (6-mer frequency, TF over GST control); with SPIC it was 1.08 fold enrichment (6-mer frequency, TF over GST control); in the experiment with ELF3, 1.05 fold enrichment (6-mer frequency, TF over GST control); with CRX, 1.92 fold enrichment (6-mer frequency, TF over GST control).
Regarding TGAAAT, the binding signal in the experiment with HSF1 is 1.02 fold enrichment (6-mer frequency, TF over GST control); in the experiment with SPIC, 1.01 fold enrichment (6-mer frequency, TF over GST control); in the experiment with ELF3 it was 1.09 fold enrichment (6-mer frequency, TF over GST control); with CRX, 1.03 fold enrichment (6-mer frequency, TF over GST control).
Consider CGTAAA, for which the binding signal with ELK3 was 1.17 fold enrichment (6-mer frequency, TF over GST control); with HSF1, 1.17 fold enrichment (6-mer frequency, TF over GST control); with SPIC, 1.09 fold enrichment (6-mer frequency, TF over GST control); with ELF3, 1.12 fold enrichment (6-mer frequency, TF over GST control); with CRX, 1.15 fold enrichment (6-mer frequency, TF over GST control); with ELF5, 1.14 fold enrichment (6-mer frequency, TF over GST control).
For the sequence AGCGAT, the binding signal with ELK3 is 1.23 fold enrichment (6-mer frequency, TF over GST control); with HSF1, 1.1 fold enrichment (6-mer frequency, TF over GST control); with SPIC, 1.11 fold enrichment (6-mer frequency, TF over GST control); with ELF3, 1.2 fold enrichment (6-mer frequency, TF over GST control); with CRX it was 1.29 fold enrichment (6-mer frequency, TF over GST control).
Take AGAAGT: the binding signal with ELK3 is 1.11 fold enrichment (6-mer frequency, TF over GST control); with HSF1 it was 1.45 fold enrichment (6-mer frequency, TF over GST control); with SPIC it was 1.19 fold enrichment (6-mer frequency, TF over GST control); in the experiment with ELF3 it was 1.05 fold enrichment (6-mer frequency, TF over GST control); with ELF5, 1.1 fold enrichment (6-mer frequency, TF over GST control).
CCCAAA: the binding signal is 1.1 fold enrichment (6-mer frequency, TF over GST control) with ELK3; 1.13 fold enrichment (6-mer frequency, TF over GST control) in the experiment with HSF1; 1.04 fold enrichment (6-mer frequency, TF over GST control) in the experiment with SPIC; 1.2 fold enrichment (6-mer frequency, TF over GST control) with ELF3; 1.13 fold enrichment (6-mer frequency, TF over GST control) with CRX; 1.06 fold enrichment (6-mer frequency, TF over GST control) with ELF5.
For GAGCTT, the binding signal is 1.02 fold enrichment (6-mer frequency, TF over GST control) in the experiment with ELK3; 1.2 fold enrichment (6-mer frequency, TF over GST control) with HSF1; 1.09 fold enrichment (6-mer frequency, TF over GST control) with SPIC; 1.04 fold enrichment (6-mer frequency, TF over GST control) with ELF3; 1.43 fold enrichment (6-mer frequency, TF over GST control) with CRX.
As for TAGCGT, the binding signal with HSF1 was 1.04 fold enrichment (6-mer frequency, TF over GST control); with SPIC, 1.02 fold enrichment (6-mer frequency, TF over GST control); in the experiment with CRX, 1.15 fold enrichment (6-mer frequency, TF over GST control).
Turning to TGACGG, the binding signal with FLI1 is 1.01 fold enrichment (6-mer frequency, TF over GST control); with ELF3, 1.06 fold enrichment (6-mer frequency, TF over GST control); with ELF5 it was 1.06 fold enrichment (6-mer frequency, TF over GST control).
In the case of AGAGCT, the binding signal is 1.05 fold enrichment (6-mer frequency, TF over GST control) in the experiment with HSF1; 1.04 fold enrichment (6-mer frequency, TF over GST control) with SPIC; 1.03 fold enrichment (6-mer frequency, TF over GST control) in the experiment with ELF3; 1.14 fold enrichment (6-mer frequency, TF over GST control) in the experiment with CRX.
